According to PubChem BioAssay (NCI):
Compounds without any hit were thinned out: in the full panel of roughly 83,000, 20% have a hit.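 How to read the values: 0–100, growth inhibition (40 = 60% inhibited); 0, no net growth; -100 to 0, cell death (-40 = 40% of starting cells died; -100 = all dead).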 Values without a mark were called inactive. The source made the active and inactive calls. Rule for the calls: active = growth percent below 10; inactive = the rest.

Columns and labels:
Assay in all cases: NCI-60 one-dose screen, 48 h (100 = growth as untreated, 0 = no growth, -100 = all killed)
Conditions in all cases: 10 µM
HCT-15 colon = system: HCT-15 colon
HT29 colon = system: HT29 colon
SNB-75 CNS = system: SNB-75 CNS
SNB-19 CNS = system: SNB-19 CNS
U251 CNS = system: U251 CNS
PC-3 prostate = system: PC-3 prostate
SK-MEL-5 melanoma = system: SK-MEL-5 melanoma
UACC-62 melanoma = system: UACC-62 melanoma
SK-MEL-28 melanoma = system: SK-MEL-28 melanoma
SK-MEL-2 melanoma = system: SK-MEL-2 melanoma
EKVX NSCLC = system: EKVX NSCLC
SN12C renal = system: SN12C renal
TK-10 renal = system: TK-10 renal
ACHN renal = system: ACHN renal
A498 renal = system: A498 renal
CCRF-CEM leukemia = system: CCRF-CEM leukemia
MOLT-4 leukemia = system: MOLT-4 leukemia
LOX IMVI melanoma = system: LOX IMVI melanoma
UO-31 renal = system: UO-31 renal
CAKI-1 renal = system: CAKI-1 renal

| SMILES | growth (HCT-15 colon) | growth (HT29 colon) | growth (SNB-75 CNS) | growth (SNB-19 CNS) | growth (U251 CNS) | growth (PC-3 prostate) | growth (SK-MEL-5 melanoma) | growth (UACC-62 melanoma) | growth (SK-MEL-28 melanoma) | growth (SK-MEL-2 melanoma) | growth (EKVX NSCLC) | growth (SN12C renal) | growth (TK-10 renal) | growth (ACHN renal) | growth (A498 renal) | growth (CCRF-CEM leukemia) | growth (MOLT-4 leukemia) | growth (LOX IMVI melanoma) | growth (UO-31 renal) | growth (CAKI-1 renal) |
| --- | --- | --- | --- | --- | --- | --- | --- | --- | --- | --- | --- | --- | --- | --- | --- | --- | --- | --- | --- | --- |
| O=C1c2c(c(=O)[nH]c3ccccc23)CCN1Cc1ccccc1 | 96.6% | 99.3% | 79.8% | 99.6% | 103% | 84.9% | 108% | 97.1% | 107% | 127% | 92.4% | 97.4% | 119% | 91.8% | 110% | 100% | 105% | – | – | – |
| CN1C(C(=O)Nc2ccccn2)=C(O)c2sc(Cl)cc2S1(=O)=O | 112% | 103% | 89.5% | 104% | 95.4% | 87.9% | 102% | 92.4% | 102% | – | 102% | 103% | – | 100% | 90.1% | 87.4% | 110% | 96% | 78.8% | 92.4% |
| O=[N+]([O-])c1cc(Cl)cc(Cl)c1O | 101% | 97.7% | 90.8% | 103% | 104% | 103% | 101% | – | 102% | 103% | 96% | 101% | 95.1% | 99.4% | 106% | 98.7% | 106% | 92.6% | 84% | – |
| Nc1nc(Cl)nc2c1ncn2C1O[C@H](CO)[C@@H](O)[C@@H]1F (some centres undefined) | 48.1% | 41.2% | 37% | 19% | 27% | 60.5% | 32.1% | -10.3% (active) | 73.8% | – | 38.1% | 14.5% | 64.5% | 3.32% (active) | 15.6% | 2.64% (active) | -4.67% (active) | 4.83% (active) | 0.968% (active) | – |
| OCC1OC(n2ccc3c(NO)ncnc32)C(O)C1O (centres undefined) | -37.6% (active) | -1.97% (active) | -24.2% (active) | -0.974% (active) | 0.0054% (active) | -7.72% (active) | -90.8% (active) | – | -47.5% (active) | -78.6% (active) | -15.3% (active) | -27.2% (active) | -15.1% (active) | -15.3% (active) | -51.1% (active) | -8.6% (active) | -32.9% (active) | -45.3% (active) | -25% (active) | – |
| O[C@@H]1CO[C@H]2[C@@H]1OC[C@@H]2O | 102% | 103% | 91.1% | 99.5% | 108% | 90% | 116% | 103% | 113% | – | 87.6% | 103% | 117% | 98.9% | – | 101% | 116% | 97% | 106% | 79.2% |
| COc1ccc2nc3cc(Cl)ccc3c(NCCCNCCO)c2c1 | 13.6% | -66.3% (active) | -36.4% (active) | 4.9% (active) | -45.2% (active) | -30.6% (active) | 14.3% | – | -49% (active) | -87.7% (active) | -12.9% (active) | 5.95% (active) | -29.4% (active) | -9.61% (active) | -57% (active) | -1.87% (active) | 2.6% (active) | -59.7% (active) | -11.5% (active) | 18.7% |
| COc1cc(/C=C/c2cc(/C=C/c3ccc(O)c(OC)c3)n(C(=O)Nc3ccccc3Cl)n2)ccc1O | 15% | -35% (active) | -4.71% (active) | 15.5% | 2.33% (active) | 6.54% (active) | -23.8% (active) | – | 12.1% | -12.3% (active) | 17.7% | 14.2% | 16.1% | 12.8% | – | -4.54% (active) | -4.57% (active) | 1.22% (active) | -34.8% (active) | 7.29% (active) |
